An excerpt weighted towards active compounds, which were near 2.4% of everything screened.
CRFBP-R2 block = CRF-BP/CRF-R2 complex antagonism; HEK293 CRF-R2/CRF-BP, CRF-induced calcium fluorescence; inhibition, % at 11.8 µM; 350,000 tested, 0.59% active; AID 588475;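 active = inhibition of the ligand-induced calcium signal above about 50% at the single tested concentration, limit read from the data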
Cardiac RTF inh = cardiac RTF calcium desensitization; P19429+P45379; IANBD-labeled cardiac RTF, Ca2+ fluorescence; inhibition, % at 7.15 µM; 340,000 tested, 0.12% active; AID 493244;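 active = inhibition above the mean inhibition of all tested compounds plus 3 SD, cut at about 17% in these data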;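 also: assay run at fixed EC70 calcium of 1.6 mM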
RTF Ca sens act = cardiac RTF calcium sensitization; IANBD-labeled TnC RTF fluorescence at EC20 calcium; 0% EC20 calcium, 100% full calcium; 340,000 tested, 0.24% active; activation, % at 7.2 µM; AID 493008; P19429+P45379;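 active = activation above the mean over all tested compounds plus 3 SD, cut at about 30% in these data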;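 also: rise in fluorescence read as greater calcium sensitivity of cardiac thin filaments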
ANO1 activ = activates or potentiates the mouse TMEM16A chloride channel. Q8BHY3. HEK293 TMEM16A/YFP-H148Q/I152L, iodide quench fluorescence; stronger effect = lower value. B-score at 10 µM. 340,000 tested, 0.3% active;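 active = fluorescence-ratio B-score plate-corrected deviation score at least 3 library SD below zero, with starting fluorescence score within 5 deviations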;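 also: channel opened by trigger with iodide after compound preincubation; score built on the fluorescence ratio of max minus min over baseline; more negative score means more quench and so TMEM16A activation or potentiation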
Target sequence (Q8BHY3 whole entry, looked up): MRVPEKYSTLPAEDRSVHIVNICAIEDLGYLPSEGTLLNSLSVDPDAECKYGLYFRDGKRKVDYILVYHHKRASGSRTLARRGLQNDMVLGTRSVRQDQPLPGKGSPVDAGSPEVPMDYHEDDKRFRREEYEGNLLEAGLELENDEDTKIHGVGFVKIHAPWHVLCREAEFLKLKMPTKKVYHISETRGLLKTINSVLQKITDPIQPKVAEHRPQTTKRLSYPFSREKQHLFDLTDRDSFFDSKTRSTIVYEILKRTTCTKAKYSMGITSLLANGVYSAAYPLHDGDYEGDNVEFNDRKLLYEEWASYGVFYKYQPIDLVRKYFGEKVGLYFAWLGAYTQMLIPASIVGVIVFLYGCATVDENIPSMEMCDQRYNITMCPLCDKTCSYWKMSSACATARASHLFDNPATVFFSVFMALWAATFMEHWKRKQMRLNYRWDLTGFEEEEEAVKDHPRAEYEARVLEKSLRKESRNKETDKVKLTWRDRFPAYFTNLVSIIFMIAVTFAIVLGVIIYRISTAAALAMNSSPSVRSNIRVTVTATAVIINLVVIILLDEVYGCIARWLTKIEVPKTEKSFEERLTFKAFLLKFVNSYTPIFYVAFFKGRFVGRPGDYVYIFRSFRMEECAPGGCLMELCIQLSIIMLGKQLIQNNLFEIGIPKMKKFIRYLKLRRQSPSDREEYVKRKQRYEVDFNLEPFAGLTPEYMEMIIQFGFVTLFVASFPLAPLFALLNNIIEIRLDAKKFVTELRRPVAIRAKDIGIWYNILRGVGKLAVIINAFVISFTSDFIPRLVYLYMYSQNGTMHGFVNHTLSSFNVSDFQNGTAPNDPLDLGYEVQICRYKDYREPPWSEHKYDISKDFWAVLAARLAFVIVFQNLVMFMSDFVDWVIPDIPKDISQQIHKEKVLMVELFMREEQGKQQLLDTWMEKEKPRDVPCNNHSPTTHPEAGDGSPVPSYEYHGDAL
TMEM16A inh = blocks the mouse calcium-activated chloride channel TMEM16A. Q8BHY3. HEK293 TMEM16A/YFP iodide influx fluorescence, ionomycin. normalized B-score (activity score, 25-100; higher = stronger inhibition) at 10 µM. 310,000 tested, 1.2% active. AID 588511;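 active = ratio plate-corrected score three or more library SD toward inhibition, starting fluorescence score within five deviations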;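 also: score derived from kinetic fluorescence span divided by baseline fluorescence per well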
CRFR2-BP ag = CRF-BP/CRF-R2 complex agonism; HEK293 CRF-R2/CRF-BP, calcium dye fluorescence (FLIPR); percent of saturating CRF peptide response; activation, % at 13.2 µM; 350,000 tested, 0.46% active;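 active = activation of at least 50%, plus an integration ratio under a set limit after plate pattern correction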
Of the large screens only hits and unclear results are named; the others gave an inactive call.

Cc1ccc(/C=C2\SC(=O)N(CCC(=O)N3CCN(C)CC3)C2=O)cc1	none
Cc1cc(C(=O)COC(=O)c2ccccc2O)c(C)n1CC1CCCO1 (stereo not drawn)	none (no result: TMEM16A inh)
Cc1ccc(-c2nc(C)sc2CC(=O)Nc2cccc(C)c2C)cc1	none
Cc1ccc(-c2sc(-c3ccccc3)nc2CC(=O)Nc2ccccc2F)cc1	CRFR2-BP ag 127.5
COc1cccc(/C=C2\SC(=S)N(C(C(=O)O)c3ccccc3)C2=O)c1OC (stereo not drawn)	none
N#CC1=C(SCC(=O)NC23CC4CC(CC(C4)C2)C3)NC(=O)C(C#N)C12CCCCC2 (stereo not drawn)	TMEM16A inh 100
CCN(CC)c1ccc2cc(S(=O)(=O)c3ccc(C)cc3)c(=O)oc2c1	RTF Ca sens act 53, CRFR2-BP ag 147
COc1ccccc1C(=O)N1CCN(Cc2ccc3c(c2)OCO3)CC1	ANO1 activ -14
N#Cc1c(NC(=O)c2ccccc2Cl)n(Cc2ccccc2)c2nc3ccccc3nc12	TMEM16A inh 100
CCCC1=C(C(=O)OCC)C(c2cccnc2)n2nc(C)nc2N1 (stereo not drawn)	CRFBP-R2 block 114
COc1ccc(-c2nnc(Nc3ccc(S(=O)(=O)Nc4nccs4)cc3)c3ccccc23)cc1	CRFBP-R2 block 61 (no result: TMEM16A inh)
COC(=O)C1=C(N)c2c(F)cccc2C1(C#N)c1ccccc1 (stereo not drawn)	CRFBP-R2 block 58
CCCC1=NN(C(=O)C(=O)Nc2ccc(Br)cc2)C(O)(C(F)(F)F)C1 (stereo not drawn)	TMEM16A inh 25
CC1=C(C(=O)OCc2ccccc2)C(c2ccc(Br)cc2)NC(=O)N1CCCCCC(=O)O (stereo not drawn)	none
CCCCCn1nc(C)c(/C=N\NC(=O)c2cc(C)oc2C)c1C	CRFR2-BP ag 107
O=C(OCC1CC(c2ccccc2Cl)=NO1)c1ccc(Br)cc1 (stereo not drawn)	none
Cc1ccc(OCC(=O)Nc2ccc([N+](=O)[O-])cn2)cc1C	CRFBP-R2 block 51
COc1ccc(N2C(=O)CC(NNC(=O)c3ccco3)C2=O)cc1 (stereo not drawn)	none
CCN(CC)c1ccc(/C=N/N=C(N)N)c(O)c1	none
CC1Cc2ccccc2C(CCc2ccccc2)=N1 (stereo not drawn)	none
CCOc1ccc(C(C(=O)NC2CCCC2)N(Cc2ccccc2)C(=O)c2nsc(Cl)c2Cl)cc1 (stereo not drawn)	none
N#Cc1ccc(-c2nc3ccc(Br)cc3c(=O)n2O)cc1	none
CC(C)Cn1c(=O)c2c(nc3n2CCCN3CCc2ccccc2)n(C)c1=O	TMEM16A inh 25
CCOc1cc(CNc2ccc(Br)cc2)cc(Br)c1OCC(=O)NC(C)(C)C	none
CCc1ccc(C2CC(=O)N3CN(c4ccccc4)CSC3=C2C#N)cc1 (stereo not drawn)	none
CCC(C)[C@H](NC(=O)N1CCCC1)C(=O)OC (stereo partly drawn)	none
COc1cccc(C2(c3cccc(OC)c3)CC2C(=O)Nc2ccccc2Cl)c1 (stereo not drawn)	CRFBP-R2 block 77
CCn1c(SCC(=O)c2cccs2)nnc1-c1cccs1	none
O=[N+]([O-])c1ccc(/C=C/C2=NN(c3ccccc3)C(c3ccco3)C2)o1 (stereo not drawn)	CRFR2-BP ag 66 (no result: TMEM16A inh)
Cc1cc(OCc2nc3ccccc3s2)ccc1N	none
O=C(O)c1ccccc1-c1c2cc(I)c(=O)c(I)c-2oc2c(I)c(O)c(I)cc12	RTF Ca sens act 501, CRFR2-BP ag 243
CCC(CO)[n+]1c(C)cc(/C=C2\Sc3ccccc3N2Cc2ccccc2)cc1C (stereo not drawn)	RTF Ca sens act 40, CRFR2-BP ag 77
CC1(C)CC(=O)C2=C(C1)Nc1ccccc1NC2	CRFR2-BP ag 55
O=C(COc1ccc(Cl)cc1Cl)Nc1ccc(C(=O)Nc2ccccc2C(=O)O)cc1	none
CCC(C(=O)NCCN1CCOCC1)n1c2ccccc2c2nc(=O)cc(C)n21 (stereo not drawn)	CRFBP-R2 block 52
CN(C)C(CNC(=O)c1ccc(S(=O)(=O)N(C)C)cc1)Cc1ccccc1 (stereo not drawn)	none
CC(C)OCCCNC(=O)c1cc(S(=O)(=O)N2CCCCC2)c[nH]1	none
O=S(=O)(NCc1ccccc1)c1ccccc1NCCc1ccccc1	CRFBP-R2 block 110 (no result: ANO1 activ, TMEM16A inh)
CC1CCCC(C)N1C(=O)COC(=O)c1cccs1 (stereo not drawn)	CRFBP-R2 block 62 (no result: TMEM16A inh)
O=C(O)CN1C(=O)/C(=C/c2ccc(SCc3ccccc3)o2)SC1=S	RTF Ca sens act 35 (no result: TMEM16A inh)
N#Cc1ccccc1Sc1ccccc1N	CRFBP-R2 block 57
COC(=O)c1c(C)[nH]c(O)c1C=Nc1ccc(C(C)C)cc1	CRFR2-BP ag 126
CCN(CCn1cccn1)Cc1cn[nH]c1-c1ccc(-c2ccccc2)cc1	none
O=C(c1ccc2ccccc2c1)C1CCCN(C(=O)c2cccnc2)C1 (stereo not drawn)	none
CN1C/C(=C\c2ccc(N3CCOCC3)cc2)C(=O)/C(=C/c2ccc(N3CCOCC3)cc2)C1	CRFR2-BP ag 66
CCOC(=O)C1(Cc2cccc(Cl)c2)CCCN(C(=O)c2c(CC)noc2C)C1 (stereo not drawn)	none
Cc1cccc(NC(=O)c2cccc(NS(=O)(=O)c3ccc(Cl)cc3)c2)c1	TMEM16A inh 100
CCn1cnc2sc(C(=O)N3CCN(Cc4ccc5c(c4)OCO5)CC3)c(C)c2c1=O	TMEM16A inh 25 (no result: CRFBP-R2 block, Cardiac RTF inh, RTF Ca sens act, ANO1 activ, CRFR2-BP ag)
O=C(CCCc1nc(-c2ccc(Cl)cc2)no1)NC1CCCCC1	none
COc1ccc(C(=O)c2sc3nc(-c4ccccc4)ccc3c2N)cc1	CRFR2-BP ag 83
Cc1ccn(C(=O)c2ccc(NC(=O)C3CCCCC3)cc2)n1	CRFBP-R2 block 54
Cc1ccc(N(Cc2ccc([N+](=O)[O-])cc2)C(=O)c2ccco2)cc1	CRFBP-R2 block 62
COc1ccccc1-c1nc2cc(Cl)ccc2c(=O)n1O	none
Cc1cccc(N=Cc2[nH]c3ccc(Br)c(Cl)c3c2O)c1	RTF Ca sens act 63, CRFR2-BP ag 192
O=C(Cc1cccs1)N1CCN(S(=O)(=O)c2cc(Cl)ccc2Cl)CC1	RTF Ca sens act 51
Oc1ccc(N=C/C=C/c2ccc(Br)cc2)cc1-c1nc2ccccc2s1	none (no result: CRFBP-R2 block, Cardiac RTF inh, RTF Ca sens act, ANO1 activ, CRFR2-BP ag)
CCc1cccc2c(/C=N/NC(=O)c3cccc(S(=O)(=O)Nc4ccccc4Cl)c3)c[nH]c12	none
CN(C)S(=O)(=O)c1ccc(Cl)c(NC(=O)CNC2(C)CCS(=O)(=O)C2)c1 (stereo not drawn)	CRFBP-R2 block 113 (no result: TMEM16A inh)
COc1ccc(Cl)cc1NC(=O)CN1C(=O)CCS(=O)(=O)c2ccccc21	none (no result: TMEM16A inh)
CCOc1ccc(N2C(=O)CC(NC3CCN(C(=O)c4ccc(F)cc4)CC3)C2=O)cc1 (stereo not drawn)	none
O=[N+]([O-])c1cccc(C=NNc2ccc3ccccc3n2)c1O	CRFBP-R2 block 78 (no result: TMEM16A inh)
Cc1nn(-c2ccccc2)c(Cl)c1/C=N/NC(=O)c1ccc(NS(=O)(=O)c2cccs2)cc1	none (no result: CRFBP-R2 block, Cardiac RTF inh, RTF Ca sens act, ANO1 activ, CRFR2-BP ag)

High-throughput results deposited in PubChem BioAssay by several laboratories.
